Results on 34 compounds are retold here after article PMC5540273 (PLoS ONE, 2017).
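Note: KINOMEscan kinase panel screen.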

The subject of the first assay is PKN2. Particulars: concentration: 1 μM, replicates: in singlicate; n = 1.
Consider `Cc1cccc(-c2nc(-c3ccc(S(C)(=O)=O)cc3)sc2-c2ccncc2)c1`, for which the “%Inh” value stood at 0%. For `Cc1ccc(NC(=O)c2ccnc(N3CCN(C)CC3)c2)cc1-c1ccc(C(=O)NCC2CC2)cc1` [GW775604], the “%Inh” value was 0%.

For `COc1ccc(COc2cc(-n3cnc4ccccc43)sc2C(N)=O)cc1` [GSK1024304], the “%Inh” value came out at 0%.

As to `Fc1ccc(-c2ncn(CCCN3CCOCC3)c2-c2ccccn2)cc1` [SB-211742], the “%Inh” value is reported as 9%. Same read-out and setting: the same measure for `CCCCCc1nc2c(N)ncnc2n1CCCCC` [SKF-97255]: 0%; for `N#Cc1c(N2CCOCC2)sc(-c2ccn[nH]2)c1-c1ccc(Cl)cc1`: 0%; for `O=C(Nc1cccc(-c2nn3ncccc3c2-c2ccnc(Nc3cccc(C(F)(F)F)c3)n2)c1)c1c(F)cccc1F` [GSK299495]: 0%. `CC(=O)Nc1ccc(COc2ccc(Nc3ccnc4cc(-c5ccccn5)ccc34)cc2)cc1.Cl` [GW440148]: the “%Inh” value is reported as 0%. As for `c1ccc(-c2cc(-c3c[nH]nc3-c3ccccn3)ccn2)cc1` [GW576604], the “%Inh” value turned out to be 0%. As to `O=C(c1ccc(-c2cc(-c3c[nH]nc3-c3ccccn3)ccn2)cc1)N1CCOCC1` [GW812171], the “%Inh” value is reported as 0%. Consider `Nc1nc(-c2ccc3c(N)n[nH]c3c2)cc(N2CCCC2)n1` [GSK2227430], for which the “%Inh” value turned out to be 0%. With `COc1ccc(Nc2nccc(N3CCC(NC(=O)Nc4cccc(C(C)=O)c4)C3)n2)cc1` (stereo not shown) [GSK1379731], the “%Inh” value was found to be 0%. On the same count and under the same terms, the same measure for `O=C1Cc2cc(Nc3nc(NCc4cccc(S(=O)(=O)C(F)(F)F)c4)ncc3C(F)(F)F)ccc2N1`: 0%; for `Cc1cccc(Cn2ccn3c(=O)cc(N4CCOCC4)nc23)c1` [GSK2297542]: 0%.

For the compound `O=c1cc(N2CCOCC2)nc2n(Cc3cccc(F)c3)ccn12` [GSK2297430], the “%Inh” value came out at 0%. Same read-out and setting: the same measure for `Cc1nnc(-c2ccc3occ(-c4ccc(C(C)O)cc4)c3c2)o1` (stereo not shown): 0%; for `O=c1cc(N2CCOCC2)nc2n(Cc3cccc4ccccc34)ccn12` [GSK2333389]: 0%.

Regarding `Fc1ccc(-c2ncn(CCCN3CCOCC3)c2-c2cccnc2)cc1` [SB-211743], the “%Inh” value is given as 13%.

As for `Cc1ccc(C(=O)NCC(N)=O)cc1-n1c(C)cc(OCc2ccc(F)cc2F)c(Br)c1=O`, the “%Inh” value turned out to be 0%. Same read-out and setting: next, `Cn1ccc2ncnc(Oc3ccc(NC(=O)Nc4ccncc4)c(Cl)c3)c21`: 0%; `COc1ccc(Nc2ncc(C#N)c(Nc3ccccc3C(N)=O)n2)cc1N1CCN(C)CC1.Cl` [GSK1558669]: 78%; `COc1ccc(S(=O)(=O)NC2CCN(c3cc(C)nc(Nc4cccc(C#N)c4)n3)CC2)cc1.O=C(O)C(F)(F)F` [GSK1653539]: 0%. For the compound `c1ccc(-c2n[nH]cc2-c2ccnc3ccccc23)nc1` [GW271431], the “%Inh” value was 0%. For `Nc1nccc(-c2c(-c3ccc(F)cc3)ncn2C2CCN(CC(F)(F)F)CC2)n1` [SB-236560], the “%Inh” value amounted to 0%.

For `COc1cc2ncn(-c3cc(OCc4sccc4Cl)c(C(N)=O)s3)c2cc1OC` [GSK448459], the “%Inh” value stood at 0%.

As for `O=c1cc(N2CCOCC2)nc2n(Cc3cccc(Cl)c3Cl)c(C3CC3)nn12` [GSK2358994], the “%Inh” value is 0%. For the compound `CCc1nc(-c2cccc(C)c2)c(-c2ccnc(NCc3ccccc3)c2)s1`, the “%Inh” value is 0%. As to `CSc1ccc(-c2cc3ncnc(SCC(=O)O)c3s2)cc1`, the “%Inh” value worked out at 0%. On to `COc1ccc(Nc2nccc(N3CCC(NC(=O)Nc4cc(C)ccc4C)C3)n2)cc1` (stereo not shown) [GSK1379741], for which the “%Inh” value amounted to 0%. As for `CC(C)(C)n1cnc2c(N)ncnc21` [SKF-97359], the “%Inh” value was determined as 0%. The same measure, in the same setting: next, `O=C(Nc1n[nH]c2cc(-c3cccc(F)c3)ccc12)C1CC1` [SB-735464]: 17%. The same measure, in the same setting: next, `Cc1c2ccc(N(C)c3ccnc(Nc4cccc(S(N)(=O)=O)c4)n3)cc2nn1Cc1ccccc1.Cl.Cl` [GW787226]: 0%; `O=C(NCCNc1ccnc(Nc2ccc(F)cc2)n1)c1cc2ccccc2s1` [GSK1379874]: 0%; `Cc1cn2c(=O)cc(N3CCOCC3)nc2n1Cc1cccc(Cl)c1Cl` [GSK2334006]: 0%.

Another assay deals with PLK1. Particulars: concentration: 1 μM, replicates: in singlicate; n = 1.
Regarding `Cc1cccc(-c2nc(-c3ccc(S(C)(=O)=O)cc3)sc2-c2ccncc2)c1`, the “%Inh” value is 0%. Same read-out and setting: next, `Cc1ccc(NC(=O)c2ccnc(N3CCN(C)CC3)c2)cc1-c1ccc(C(=O)NCC2CC2)cc1` [GW775604]: 6%; `COc1ccc(COc2cc(-n3cnc4ccccc43)sc2C(N)=O)cc1` [GSK1024304]: 97.4%. Same read-out and setting: the same measure for `Fc1ccc(-c2ncn(CCCN3CCOCC3)c2-c2ccccn2)cc1` [SB-211742]: 12%; for `CCCCCc1nc2c(N)ncnc2n1CCCCC` [SKF-97255]: 19%; for `N#Cc1c(N2CCOCC2)sc(-c2ccn[nH]2)c1-c1ccc(Cl)cc1`: 24%. On the same count and under the same terms, the same measure for `O=C(Nc1cccc(-c2nn3ncccc3c2-c2ccnc(Nc3cccc(C(F)(F)F)c3)n2)c1)c1c(F)cccc1F` [GSK299495]: 0%; for `CC(=O)Nc1ccc(COc2ccc(Nc3ccnc4cc(-c5ccccn5)ccc34)cc2)cc1.Cl` [GW440148]: 0%. On to `c1ccc(-c2cc(-c3c[nH]nc3-c3ccccn3)ccn2)cc1` [GW576604], for which the “%Inh” value is listed as 0%. Still for that read-out and setting: the same measure for `O=C(c1ccc(-c2cc(-c3c[nH]nc3-c3ccccn3)ccn2)cc1)N1CCOCC1` [GW812171]: 0%. For the compound `Nc1nc(-c2ccc3c(N)n[nH]c3c2)cc(N2CCCC2)n1` [GSK2227430], the “%Inh” value was determined as 0%. On the same count and under the same terms, next, `COc1ccc(Nc2nccc(N3CCC(NC(=O)Nc4cccc(C(C)=O)c4)C3)n2)cc1` (stereo not shown) [GSK1379731]: 7%.

On to `O=C1Cc2cc(Nc3nc(NCc4cccc(S(=O)(=O)C(F)(F)F)c4)ncc3C(F)(F)F)ccc2N1`, for which the “%Inh” value came to 0%. On the same count and under the same terms, the same measure for `Cc1cccc(Cn2ccn3c(=O)cc(N4CCOCC4)nc23)c1` [GSK2297542]: 14%; for `O=c1cc(N2CCOCC2)nc2n(Cc3cccc(F)c3)ccn12` [GSK2297430]: 1%.

On to `Cc1nnc(-c2ccc3occ(-c4ccc(C(C)O)cc4)c3c2)o1` (stereo not shown), for which the “%Inh” value is reported as 2%.

As to `O=c1cc(N2CCOCC2)nc2n(Cc3cccc4ccccc34)ccn12` [GSK2333389], the “%Inh” value amounted to 0%.

For the compound `Fc1ccc(-c2ncn(CCCN3CCOCC3)c2-c2cccnc2)cc1` [SB-211743], the “%Inh” value was determined as 0%.

With `Cc1ccc(C(=O)NCC(N)=O)cc1-n1c(C)cc(OCc2ccc(F)cc2F)c(Br)c1=O`, the “%Inh” value is 0%. On to `Cn1ccc2ncnc(Oc3ccc(NC(=O)Nc4ccncc4)c(Cl)c3)c21`, for which the “%Inh” value is recorded as 0%. On the same count and under the same terms, the same measure for `COc1ccc(Nc2ncc(C#N)c(Nc3ccccc3C(N)=O)n2)cc1N1CCN(C)CC1.Cl` [GSK1558669]: 100%; for `COc1ccc(S(=O)(=O)NC2CCN(c3cc(C)nc(Nc4cccc(C#N)c4)n3)CC2)cc1.O=C(O)C(F)(F)F` [GSK1653539]: 0%. For `c1ccc(-c2n[nH]cc2-c2ccnc3ccccc23)nc1` [GW271431], the “%Inh” value worked out at 0%. Same read-out and setting: next, `Nc1nccc(-c2c(-c3ccc(F)cc3)ncn2C2CCN(CC(F)(F)F)CC2)n1` [SB-236560]: 0%; `O=c1cc(N2CCOCC2)nc2n(Cc3cccc(Cl)c3Cl)c(C3CC3)nn12` [GSK2358994]: 0%.

In the case of `CCc1nc(-c2cccc(C)c2)c(-c2ccnc(NCc3ccccc3)c2)s1`, the “%Inh” value came to 0%. For the compound `CSc1ccc(-c2cc3ncnc(SCC(=O)O)c3s2)cc1`, the “%Inh” value was determined as 0%. Still for that read-out and setting: next, `COc1ccc(Nc2nccc(N3CCC(NC(=O)Nc4cc(C)ccc4C)C3)n2)cc1` (stereo not shown) [GSK1379741]: 0%; `CC(C)(C)n1cnc2c(N)ncnc21` [SKF-97359]: 0%; `O=C(Nc1n[nH]c2cc(-c3cccc(F)c3)ccc12)C1CC1` [SB-735464]: 0%. Consider `Cc1c2ccc(N(C)c3ccnc(Nc4cccc(S(N)(=O)=O)c4)n3)cc2nn1Cc1ccccc1.Cl.Cl` [GW787226], for which the “%Inh” value stood at 0%. Still for that read-out and setting: the same measure for `O=C(NCCNc1ccnc(Nc2ccc(F)cc2)n1)c1cc2ccccc2s1` [GSK1379874]: 0%; for `Cc1cn2c(=O)cc(N3CCOCC3)nc2n1Cc1cccc(Cl)c1Cl` [GSK2334006]: 24%.
